# This is one part of a sample in which hits are shown more often than they occur.
# RECQ1 inh – RECQ1 (human) helicase inhibition | AID 2549 | Potency, µM (top dose mostly 57.3 µM), hits mostly inhibitors | P46063 | RECQ1 DNA unwinding, red fluorescence kinetic read | hit rate 0.54% among 240,000; also: nearly all actives have a fitted effect of over 30% in size
#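 RECQ1T1 50 nM; forked duplex (20 bp + 30-nt ss tails) 200 nM, ATP 2 mM final; pH 8.0, 2 mM MgCl2, 2.5 ug/ml poly(dI-dC); 15 min compound preincubation; discontinuous kinetic read over 2 h at RT.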
# KDM4E inh – blocks human JMJD2E demethylase activity. Potency, µM (series often up to 57.1 µM), most hits filed as inhibitors. B2RXH2. hit rate 1.6% among 230,000. JMJD2E catalytic domain, FDH-coupled NADH fluorescence (FDH is formaldehyde dehydrogenase); also: nearly all actives have a fitted effect of over 50% in size
# L3MBTL1 inh – inhibitors of human L3MBTL1; AID 485360; hit rate 0.66% among 230,000; Potency, µM (doses to about 57.1 µM), most hits filed as inhibitors; Q9Y468; AlphaScreen L3MBTL1–H3K9me1 peptide binding; also: nearly all actives have a fitted effect of over 60% in size
# Target sequence (Q9Y468 whole entry, looked up): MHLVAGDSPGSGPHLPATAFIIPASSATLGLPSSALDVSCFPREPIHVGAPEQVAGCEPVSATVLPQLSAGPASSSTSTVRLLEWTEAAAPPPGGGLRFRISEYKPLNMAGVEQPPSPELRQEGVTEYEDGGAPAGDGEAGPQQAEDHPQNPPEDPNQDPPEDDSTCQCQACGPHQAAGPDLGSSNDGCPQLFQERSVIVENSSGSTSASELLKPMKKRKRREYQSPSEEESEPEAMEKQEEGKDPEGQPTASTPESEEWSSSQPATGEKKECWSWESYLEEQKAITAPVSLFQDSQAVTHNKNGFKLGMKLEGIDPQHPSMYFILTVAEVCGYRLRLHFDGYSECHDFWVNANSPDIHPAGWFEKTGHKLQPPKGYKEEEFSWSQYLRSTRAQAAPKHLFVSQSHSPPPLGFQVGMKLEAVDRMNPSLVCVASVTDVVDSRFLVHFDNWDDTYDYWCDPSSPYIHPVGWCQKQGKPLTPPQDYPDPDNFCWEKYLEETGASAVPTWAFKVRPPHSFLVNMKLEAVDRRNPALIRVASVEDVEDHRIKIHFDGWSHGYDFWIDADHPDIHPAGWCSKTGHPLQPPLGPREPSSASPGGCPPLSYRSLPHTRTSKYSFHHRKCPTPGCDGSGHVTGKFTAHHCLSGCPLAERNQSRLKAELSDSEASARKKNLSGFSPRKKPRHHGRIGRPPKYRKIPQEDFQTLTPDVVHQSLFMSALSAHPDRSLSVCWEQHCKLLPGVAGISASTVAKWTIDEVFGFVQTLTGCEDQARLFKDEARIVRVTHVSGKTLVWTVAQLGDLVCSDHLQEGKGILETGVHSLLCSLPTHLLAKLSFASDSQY
#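 First, the protein-peptide complex forms for 30 min at room temperature (L3MBTL1 50 nM, biotinylated H3K9me1 peptide 75 nM). Next, compounds are pin-transferred and incubated 30 min. Finally, AlphaScreen beads are added and read after 30 min.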
# APE1 inh – APE1 (human) endonuclease inhibition; recombinant APE1, TAMRA/BHQ-2 abasic DNA cleavage fluorescence; Potency, µM (highest dose often 65.8 µM), most hits filed as inhibitors; hit rate 0.35% among 350,000; AID 2517; also: nearly all actives have a fitted effect of over 55% in size
#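 APE1 at 0.75 nM preincubated 15 min at room temperature with compound. Reaction then started with 50 nM double-stranded THF-abasic substrate labelled with TAMRA/BHQ-2, and 525/598 nm fluorescence read kinetically. Activity taken as third-minus-first read difference, normalized to DMSO and NSC13755 controls.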
# BLM helicase inh – blocks DNA unwinding by human BLM helicase; Potency, µM (series often up to 56.1 µM), most hits filed as inhibitors; P54132; recombinant BLM DNA unwinding, fluorescence dequenching; AID 2528; hit rate 0.2% among 350,000; also: nearly all actives have a fitted effect of over 35% in size
# TDP1 inh – blocks human tyrosyl-DNA phosphodiesterase 1 | Potency, µM (highest dose often 130 µM), usual class: inhibitors | recombinant TDP1, AlphaScreen DNA substrate cleavage | hit rate 0.28% among 350,000; also: nearly all actives have a fitted effect of over 40% in size
#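 Signal: AlphaScreen proximity between streptavidin donor and anti-FITC acceptor beads on intact substrate. Reaction: Tdp1 1 nM, substrate 15 nM final, 5 min RT after 15 min compound preincubation.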
# Hits are given with their value; n = inactive; u = inconclusive; x = no result given; ! = a repeat was not active; [ ] = remark or other dose. Unless noted, calls follow the shape of the dose curve; as a rule, active = well fitted curve in the direction sought with a large enough effect; inconclusive = small, poorly fitted or top-dose-only effect, or another doubt; inactive = no such curve, though single readings can be large; an effect the other way counts as inactive or inconclusive.
SMILES,RECQ1 inh,KDM4E inh,L3MBTL1 inh,APE1 inh,BLM helicase inh,TDP1 inh
CCCCC(=O)N/N=C/c1c(O)n(CCc2ccc(OC)c(OC)c2)c(=O)[nH]c1=O,n,22.4µM,n,n,n,n
CN[C@H](C)[C@H](O)c1ccccc1,n,n,x,n,n,n
CCCCC/C=C\C/C=C\C/C=C\C/C=C\CCCC(=O)N(Cc1ccc(O)c(Cl)c1)Cc1ccc(O)c(Cl)c1,n,x,x,n,31.6µM,n
CCC1CN2CCC1CC2C(Oc1cc2ccccc2c2ccccc12)c1ccnc2ccc(O)cc12 (stereo not given),n[11.5 µM],x,x,n[12.4 µM],n[12.4 µM],n[21 µM]
CNc1ccc2nc3ccccc3[n+](C)c2c1,x,x,x,21.2µM,17.8µM,x
CC(=O)CC(c1ccccc1)c1c(O)c2ccccc2oc1=O (stereo not given),n,u,n,n,n,n
COc1ccc(N2C(=O)/C(=C/c3ccc(C)o3)C(=O)NC2=S)cc1,x,x,x,n,n,x
Clc1nc(Cl)nc(Cl)n1,n,x,x,n,x,n
O=C(N/N=C/c1c(O)n(Cc2ccc(F)cc2)c(=O)[nH]c1=O)c1ccccc1,n,u,n,n,n,n
C[C@]12[C@H](O)CC3C(CC[C@@H]4C[C@@H](O)CC[C@]34C)[C@@]1(O)CC[C@@H]2C1=CC(=O)OC1 (stereo not given in full),n,n,x,n,n,n
CCCCCCC(=O)N/N=C/c1c(O)n(CCCC)c(=S)[nH]c1=O,n,17.8µM,n,n,n,n
C[n+]1c2ccccc2nc2ccc(NCCO)cc21,x,x,x,26.7µM,17.8µM,x
CCCCCCCCCOc1ccc2[nH]cc(CCN)c2c1,n,25µM!,x,n,n,n
CCc1ccc(C(=O)NN(C(=O)c2cc(C)cc(C)c2)C(C)(C)C)cc1,n,n,x,n,n,n
Nc1cccc2ccccc12,n,x,x,u,x,n
COc1ccc(CCn2c(O)c(C=NCc3cccnc3)c(=O)[nH]c2=O)cc1OC,n,n,n,n,n,n
COc1ccc(OC)c(N2C(=O)/C(=C/c3ccco3)C(=O)NC2=S)c1,x,x,x,0.0947µM,1.58µM,x
O=C1NC(=O)N(c2ccc3c(c2)OCO3)C(=O)/C1=C/c1ccc(N2CCCC2)o1,n,n,n,n,n,n
C=CC1CC=CCC1 (stereo not given),n,x,x,n,x,n
CC(=O)Oc1ccc(Cl)c2cccnc12,n,17.8µM,x,n,n,n
COc1ccc(C=O)cc1OC,n,x,x,n,x,n
Cc1c(C(=O)c2cccc3ccccc23)c2cccc3c2n1[C@@H](CN1CCOCC1)CO3,n,x,x,n,n,n
CCOc1ccc(N2C(=O)NC(=O)/C(=C\c3ccc(N4CCCCC4)o3)C2=O)cc1,n,n,n,n,n,n
COc1ccc(-c2nc3ccccc3c(=O)n2-c2ccc(OC)cc2)cc1,n,n,n,n,n,n
Oc1cc2c(cc1O)[C@H]1c3ccccc3CNC1CC2 (stereo not given in full),n,20µM,x,n,x,n
SMILES,RECQ1 inh,KDM4E inh,L3MBTL1 inh,APE1 inh,BLM helicase inh,TDP1 inh
CC/C(CC(c1ccccc1)c1c(O)c2ccccc2oc1=O)=N\NC(N)=S (stereo not given),n,u,n,25.1µM,n,n
CCCCC/C=C\C/C=C\C/C=C\C/C=C\CCCC(=O)NCCCC(=O)O,n,n,x,n,n,n
C=C(C)C(N)=O,n,x,x,n,x,n
COc1ccc(OC)c(N2C(=O)NC(=O)/C(=C/c3ccc([N+](=O)[O-])s3)C2=O)c1,n,25.1µM,x,u,10µM,n
O=[N+]([O-])/N=C1\NCCN1Cc1ccc(Cl)nc1,x,x,x,n,x,x
CCOC(=O)N1CCN(/[N+]([O-])=N/Oc2ccc([N+](=O)[O-])cc2[N+](=O)[O-])CC1C (stereo not given),n,x,x,n,n,n
O=C(CN1C(=O)CN=C(c2ccccc2)c2ccccc21)NCc1ccco1,n,n,20µM,n,n,n
Cc1cccc(N2C(=O)/C(=C/c3ccc(CN(CCC#N)S(C)(=O)=O)o3)C(=O)NC2=S)c1,18µM,n,x,u,n,n
CN1C(=O)/C(=C/c2ccc(N3CCCCCC3)o2)C(=O)NC1=S,n,n,n,u,n,n
Oc1cccc2cccnc12,n,11.2µM,x,n,n,n
Cc1ccc(N2C(=O)NC(=O)/C(=C/c3ccc(-c4ccc(C(=O)O)c(Cl)c4)o3)C2=O)cc1,n,u,x,u,n,20µM
Cc1ccc(N2C(=O)/C(=C/c3ccc(CN(CCC#N)S(C)(=O)=O)o3)C(=O)NC2=S)cc1C,25µM,n,u,u,n,n
N#CC(C#N)=Cc1ccc(C=C(C#N)C#N)cc1,n,16µM,n,n,n,n
CCOC(=O)c1ccc(NC(=O)c2c(O)[nH]c(=O)[nH]c2=O)cc1,n,u,7.08µM,n,n,u
NCC[C@H](O)C(=O)N[C@@H]1C[C@H](N)[C@@H](O[C@H]2O[C@H](CN)[C@@H](O)[C@H](O)[C@H]2N)[C@H](O[C@@H]2O[C@H](CO)[C@@H](O)[C@H]2O)[C@H]1O,x,x,x,n,x,x
CCOC(=O)CC(NC(=O)C(Cc1ccc(N(CCCl)CCCl)cc1)NC(C)=O)C(=O)OCC (stereo not given),n,10µM,n,n,n,n
C#C[C@]1(O)CC[C@H]2[C@@H]3CCC4=CC(=O)CCC4(C)[C@H]3CCC21C (stereo not given in full),n,x,x,x,n,n

# Screens deposited in PubChem by National Center for Advancing Translational Sciences (NCATS).
